# Values joined by “and” are separate entries in the source; they are usually repeats but may differ in a detail not shown here. Identical values can stand only once. Results filed as inconclusive are left out. Entries that show only a call come without a potency. Active and inactive are the calls of the source. Calls come from the whole dose curve; as a rule, active = well fitted cell-killing curve with a large enough effect in the repeat runs; inconclusive = weak or mixed curves, or effect the other way; inactive = flat fitted curve, though single readings scatter.
# Assay: qHTS RealTime-Glo MT Cell Viability Assay in HepG2 cells - 0 hour (AID 1224889); note: nearly all actives have a fitted effect of over 50% in size
# Details: RealTime-Glo luminescence; series mostly up to 76.8 µM
# Description: U.S. Tox21 Program National Center for Advancing Translational Sciences [NCATS] NIH Chemical Genomics Center [NCGC] U.S. Environmental Protection Agency [EPA] National Institutes of Environmental Health Sciences [NIEHS] National Toxicology Program [NTP] U.S. Food and Drug Administration [FDA] Tox21 Assay Overview: Measure of cell viability is critical in the cell-base assay. Analysis of cell viability is necessary for the characterization of cell responses to cytotoxic drugs and environmental stress. A RealTime-Glo MT Cell Viability Assay to monitor cell viability in real time of continues cell culture during 40 hours of compound treatment was used to screen Tox21 10K library compounds in HepG2 cells. The RealTime-Glo MT Cell Viability Assay is a nonlytic, homogeneous, bioluminescent method to measure cell viability in real time using a simple, plate-based method. The assay involves adding NanoLuc luciferase and a cell-permeant prosubstrate to cells in culture. Viable cells reduce the proprietary prosubstrate to generate a substrate for NanoLuc luciferase. This substrate diffuses from cells into the surrounding culture medium, where it is rapidly used by the NanoLuc Enzyme to produce a luminescent signal. The signal correlates with the number of viable cells, making the assay well suited for cytotoxicity studies.
# Tox21 Assay Protocol Summary: The mixture of HepG2 cell suspension and reagents were dispensed at 600cells/6 ul/well in 1536-well tissue culture treated black solid bottom plates using a Multidrop dispenser. After the assay plates were incubated at a 37 C/5% CO2 incubator for 5 hours, 23 nL of compounds dissolved in DMSO, positive and negative controls was transferred to the assay plate by a pintool work station. The plates were incubated at 37 C for 40 hours. The luminescence intensity were measured at 0h, 8h, 16h, 24h, 32h and 40h time points using ViewLux plate reader during compound treatment.
# Potency is the fitted concentration of half-maximal effect.
row,Structure (SMILES),Potency
1,CCCCC/C=C\C/C=C\C/C=C\C/C=C\CCCC(=O)NCC(=O)O,inactive
2,Nc1ccc(Cl)cc1C(=O)c1ccccc1F,inactive
3,[Cl-].[Cl-].[Cl-].[Yb+3],inactive
4,FC(F)C(F)(F)OCC(Cn1cncn1)c1ccc(Cl)cc1Cl (stereo not given),inactive
5,Cc1ccn2nc(S(=O)(=O)Nc3c(F)cccc3F)nc2n1,inactive
6,CC(Cc1ccc(OCC(=O)O)cc1)NCC(O)c1csc(C(F)(F)F)n1 (stereo not given),inactive
7,Oc1cccc(Cl)c1Cl,inactive
8,CC(C)(C)c1ccc(OP(=O)(Oc2ccccc2)Oc2ccccc2)cc1,inactive
9,CC(C)N(C(=O)CCl)c1ccccc1,inactive
10,O=S(=O)(O)F,inactive
11,Oc1cc(Cl)cc(Cl)c1,inactive
12,CC(O)C(=O)[O][Hg][c]1ccccc1 (stereo not given),inactive
13,O=NN(CCO)CCO,inactive
14,Cc1cnc2c(C(=O)O)c(Cl)ccc2c1,inactive
15,O=[N+]([O-])c1ccc(CCl)cc1,inactive
16,CCC[CH2][Sn]([CH2]CCC)([O]C(C)=O)[O]C(C)=O,inactive
17,C=C(C)C(=O)[O][Sn]([CH2]CCC)([CH2]CCC)[CH2]CCC,inactive
18,CCOP(=O)(Sc1ccccc1)Sc1ccccc1,inactive
19,CCNS(=O)(=O)C(F)(F)C(F)(F)C(F)(F)C(F)(F)C(F)(F)C(F)(F)C(F)(F)C(F)(F)F,inactive
20,Cc1cccc(Cc2cnc[nH]2)c1C,inactive

row,Structure (SMILES),Potency
1,CCN(CC)C(=S)S,inactive
2,CCCCCCCc1ccc(O)cc1,inactive
3,CNC(=O)CSP(=O)(OC)OC,inactive
4,CCC(C)Br (stereo not given),inactive
5,COP(=O)(OC)Oc1ccc([N+](=O)[O-])cc1,inactive
6,CCCCCCCCCCCCCCn1cc[n+](C)c1,inactive
7,COc1cnc(OC)n2nc(NS(=O)(=O)c3c(OCC(F)F)cccc3C(F)(F)F)nc12,inactive
8,C=CCBr,inactive
9,O=Cc1ccccc1,inactive
10,Brc1cccc(-c2ccccc2)c1,inactive
11,O=C1C(Cl)=C(Cl)C(=O)C(Cl)=C1Cl,9.74 µM (active) and 12.3 µM (active)
12,CC(=O)[O-].CC(=O)[O-].CC(=O)[O-].[Cr+3],inactive
13,CC(=O)C(Cl)C(=O)N(C)C (stereo not given),inactive
14,NC1CCC(CC2CCC(N)CC2)CC1 (stereo not given),inactive
15,C1=CCC=C1,inactive
16,O=[N+]([O-])C(Br)Br,inactive
17,COP(=S)(OC)Oc1nc(Cl)c(Cl)cc1Cl,inactive
18,CN,inactive
19,CN1C(=O)[C@@H](NC(=O)c2cc3ccccc3[nH]2)N=C(c2ccccc2)c2ccccc21,inactive
20,CCC(C)c1cccc(C(C)CC)c1O (stereo not given),inactive

# From PubChem BioAssay (Tox21)
